# Compound activity from PubChem.
# Most compounds without a hit are left out; they make up all but 2.2% or so of the library.
# IEC-6 cytotox: cytotoxicity in IEC-6 intestinal epithelial cells, primary screen, cytotoxicity control for KLF5 inhibitor project, cell-based, luminescence. inhibition, % at 5 µM. IEC-6 cytotoxicity, luminescence viability. hit rate 0.78% among 290,000;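 further: 0% = plate median of test compound wells and 100% = cytotoxic reference compound wells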
# Ba/F3 V617F tox: reduced viability of JAK2V617F-dependent Ba/F3 cells, primary screen, JAK2V617F inhibitor project, cell-based, Ba/F3 EpoR-JAK2V617F, luminescence; hit rate 1.1% among 220,000; AID 1446, 2008; ATP luminescence; inhibition, % at 5.6 µM;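 active means inhibition above the campaign mean plus 3 SD over all tested compounds, cut at about 24% in these data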;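 further: cytokine-independent growth of Ba/F3 cells driven by EpoR plus mutant JAK2; 0% = DMSO-treated cells and 100% = JAK inhibitor I control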
# APP transl inh: inhibitors of APP translation via 5'UTR reporter, primary screen, APP 5'UTR luciferase, SH-SY5Y cells; SH-SY5Y APP 5'UTR-luciferase reporter, luminescence; hit rate 0.82% among 190,000; AID 1285, 2008; inhibition, % at 2 µM;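 active means inhibition above a set limit, derived from the sample mean plus 3 SD, cut at about 45% in these data; inconclusive means one replicate passes the limit while the other fails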
# KLF5 inh: KLF5 expression inhibitors, primary screen, DLD-1 cells, luminescence; inhibition, % at 5 µM; hit rate 0.23% among 290,000; DLD-1 KLF5 promoter-luciferase reporter;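 active means inhibition above a per-plate limit of that plate's mean compound inhibition plus 3 SD, cut at about 60% in these data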;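 further: 0% = DMSO wells and 100% = LY294002 at 200 µM; higher means less KLF5 promoter-driven luciferase light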
# BaF3 parental: parental Ba/F3 cell viability inhibition, counter-screen for JAK2V617F inhibitor project, murine pro-B, CellTiter-Glo luminescence. CellTiter-Glo ATP luminescence. inhibition, % at 5.6 µM. hit rate 1.1% among 220,000. AID 1486, 2009;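 active means inhibition above a per-campaign cutoff, the mean inhibition of all tested compounds plus 3 SD, cut at about 27% in these data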;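 further: 0% = DMSO wells and 100% = JAK Inhibitor I control wells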
# aSyn 5UTR inh: MLPCN primary screen, SNCA 5' untranslated region; inhibition, % (tested at 7.5 µM); alpha-synuclein 5'UTR reporter, inhibitor activity; hit rate 0.82% among 300,000; AID 1813, 2009; in the data active means inhibition above about 60%; inconclusive means no clear call, values can overlap the other calls;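 further: H4 neuroglioblastoma cells stably carrying SNCA 5'UTR luciferase fusion; 0% = DMSO wells and 100% = positive control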
# IEC-6 tox confirm: cytotoxic compounds in IEC-6 epithelial cells, confirmation, cytotoxicity control, cell-based, luminescence; IEC-6 rat intestinal epithelial viability; inhibition, % at 5 µM; hit rate 63% among 1,900; shares compounds with IEC-6 cytotox;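 further: 0% = vehicle and 100% = reference cytotoxic drug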
# Active calls of the source: *; ? = inconclusive; nt = no result shown; ! = not active in a repeat. Unless noted, no stated cut-off is given here; in the data, active means inhibition above about 22%; inactive means the rest.
SMILES,IEC-6 cytotox,Ba/F3 V617F tox,APP transl inh,KLF5 inh,BaF3 parental,aSyn 5UTR inh,IEC-6 tox confirm
Nc1ccc2nc(-c3ccc(Cl)cc3)[nH]c2c1,nt,nt,-61,nt,nt,-176,nt
O=c1[nH]c(CN2CCN(c3ccc(F)cc3)CC2)nc2ccccc12,-2,1,0,-6,1,-5,nt
Cn1c(=O)c2cc(S(=O)(=O)Nc3ccc4c(c3)OCO4)ccc2n(C)c1=O,22*,6,19,0,16,28,21
Cc1cc(C(F)(F)F)c(C#N)c(SCC(=O)Nc2nc3ccccc3s2)n1,5,1,-180,-36,1,-34,nt
Cc1nn(-c2ccccc2)c(C)c1/C=N/NC(=O)c1cc(C(C)(C)C)[nH]n1,0,-3,-2,-42,2,-3,nt
Oc1ccc(F)c2cccnc12,2,1,-8,10,2,-21,nt
COc1cc2c(cc1OC)CN(C(=O)/C=C/c1cccs1)CC2,59*,81*,nt,47,63*,31,52*
CCN1/C(=C/c2ccc3cc(C)ccc3[n+]2CC)Sc2cc(C)c(C)cc21,39*,100*,46*,-1,89*,nt,29*
COc1c(F)c(F)c(C(=O)Nc2ccc(-c3nc4ccccc4[nH]3)cc2)c(F)c1F,27*,3,-33,-28,0,-12,5
Oc1ccc2ccccc2c1CN1CCN(c2ccccc2)CC1,1,0,-2,-25,3,-19,nt
CC1CCC(C(C)C)C(OC(=O)Cn2c(-c3ccccc3)[n+](C)c3ccccc32)C1 (centres undefined),28*!,101*,-19,18,93*,77*,18
CCC(C)C(=O)N1CCc2cc(-c3csc(N)n3)ccc21 (centres undefined),-2,6,-86,-145,9,-172,nt
Cc1cccc2cc(/C=N/Nc3ccc(C(=O)O)cc3)c(Cl)nc12,27*,11,nt,-128,9,-197,48*
CCn1cc2nc(SCC(=O)Nc3ccc(OC)cc3OC)n(Cc3ccc(OC)cc3)c(=O)c2n1,62*,nt,nt,56,nt,-6,42*
O=C(Nc1nc2ccccc2n1CCN1CCOCC1)c1ccccc1,-2,nt,nt,-15,nt,-6,nt
CCOc1ccccc1CNS(=O)(=O)c1ccc(-c2cnc(C3CC3)o2)cc1,75*,nt,nt,35,nt,74*,55*
CCc1nnc(NC(=O)CCNC(=O)c2ccco2)s1,0,nt,nt,6,nt,15,nt
CCCCCCCCn1c2c(c(=N)c3ccccc31)CCC2,40*,99*,-10,55,82*,59,37*
COc1ccc(CC(=O)N2N=C(c3ccncc3)CC2(O)C(F)(F)F)cc1 (centres undefined),24*,5,2,28,25,-30,30*
CC1CCCCC1NC(=O)c1ccc(S(=O)(=O)NCC2CCCO2)cc1 (centres undefined),4,1,8,11,8,15,nt
CCc1c(C)nc(SCC(=O)NNC(=O)c2ccco2)[nH]c1=O,2,nt,nt,-4,nt,-6,nt
Cc1c(C(=O)OCC(C)C)[nH]c2c1C(=O)CC(c1ccco1)C2 (centres undefined),81*,79*,96*,47,76*,70*,57*
CN1/C(=C/C(=O)CSc2ccccc2C(=O)O)C(C)(C)c2ccccc21,5,1,nt,-3,6,3,nt
O=C(N/N=C/c1ccc(O)cc1)c1cccc(C(F)(F)F)c1,2,-1,8,-34,4,8,nt
Cc1ccccc1CN(C)Cc1cc(=O)oc2c(C)c(C)ccc12,28*,nt,nt,-22,nt,14,18
O=C(O)COc1ccccc1C(Nc1cccnc1)c1cc(Cl)c2cccnc2c1O (centres undefined),-6,3,-13,-11,6,6,nt
CCn1c(SCC(=O)N/N=C(/C)c2ccncc2)nc2ccccc21,4,-3,nt,-2,-2,-10,nt
COc1cc(-c2noc(C)c2C#CCO)cc(OC)c1OC,5,nt,nt,-12,nt,13,nt
CC(C)(C)C(=O)Cn1ncc(Br)c(Br)c1=O,29*,5,94*,-19,-5,-92,9
O=[N+]([O-])c1cc2cccnc2c2ncccc12,-1,-3,nt,18,2,-11,nt
